Laboratory results: PubChem BioAssay (EPA / NIEHS)
“And” between values parts separate entries of the source, which are not always exact repeats. Equal values may be shown once. Records with an inconclusive call do not appear. A structure can be active in one record and inactive in another. The source made the active and inactive calls. Rule for the calls, unless noted: active = hit-call score of the fitted dose curve at least 0.9, where 1 is the maximum; inactive = score below 0.9.

Tests used:
[1] = read-out: Monokine induced gamma interferon (MIG), CXCL9 (gene 4283); test: BSK_SAg_MIG: BioMAP Diversity Plus: SAg Assay for Monokine induced gamma interferon (MIG) Biomarker Activity (AID 2283092); details: primary human HUVEC with PBMC; actives raise or lower the signal
How it was run: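 HUVEC plus human PBMC co-culture, chemicals dosed and MIG (CXCL9) quantified by ELISA at 24 h. Bidirectional curve fitting against DMSO as negative control and baseline, so both gain and loss of signal count as activity.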

[2] = BSK_SAg_PBMCCytotoxicity: PBMC Cytotoxicity Assessment in the BioMAP Diversity Plus: SAg Assay (AID 2283093); details: primary human HUVEC with PBMC;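 note: PBMC viability measured as Alamar Blue reduction fluorescence at 546/580 nm; fitted both ways against DMSO so a hit may be loss or gain of signal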;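 for AC50: PBMC superantigen activated with SEB plus TSST-1 one hour after compound addition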
How it was run: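 Human umbilical vein endothelial cells co-cultured with PBMC; PBMC (75,000/well) pre-treated with compound 1 h, then activated with SEB and TSST-1 (20 ng/mL final each) for 90 h. Alamar Blue added 6 h, fluorescence 546/580 nm; bidirectional fit versus DMSO.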

[3] = read-out: Interleukin-8 (IL8), CXCL8 (gene 3576); test: BSK_SAg_IL8: BioMAP Diversity Plus: SAg Assay for Interleukin-8 (IL8) Biomarker Activity (AID 2283094); details: primary human HUVEC with PBMC; actives raise or lower the signal
How it was run: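 Human umbilical vein endothelial cells co-cultured with PBMC, stimulated with superantigen; IL-8 measured by ELISA 24 h after chemical dosing. Bidirectional fitting versus DMSO; SRB staining in parallel cultures tracks cytotoxicity.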

[4] = BSK_SAg_Proliferation: Cell Proliferation Assessment in the BioMAP Diversity Plus: SAg Assay (AID 2283095); details: primary human HUVEC with PBMC
How it was run: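 Human umbilical vein endothelial cells co-cultured with PBMC; sulforhodamine B total-protein staining (0.1% SRB after 10% TCA fixation, absorbance 560 nm) at 96 h in sub-confluent culture. Fitted bidirectionally against DMSO.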

[5] = BSK_SAg_SRB: Viability Assessment in the BioMAP Diversity Plus: SAg Assay (AID 2283096); details: primary human HUVEC with PBMC;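 note: cells read one day after compound addition; hits may be either gain or loss of signal compared with DMSO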
How it was run: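 Endothelial/PBMC primary human co-culture; compound 24 h; fix 10% TCA, stain 0.1% SRB, A560; protein content as cytotoxicity proxy; bidirectional curve fit, DMSO = baseline.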

[6] = target: human CYP19A1, CYP19A1 (gene 1588) (UniProt P11511); test: NVS_ADME_hCYP19A1: NovaScreen (NVS) CYP450-related Enzyme Activity (ADME) Assay for human CYP19A1 (AID 2283098; active = hit-call score of the fitted dose curve at least 0.9, where 1 is the maximum;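 for AC50: potency for inhibitors seen as loss of fluorescent enzyme signal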)
How it was run: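 Cell-free enzyme assay with recombinant protein and a specific fluorogenic substrate, read by fluorescence intensity 0.5 h after dosing. Primary screen ran in duplicate at 10 uM; actives were retested in concentration series. Loss of signal versus acetonitrile baseline.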

[7] = target: human CYP1A1, CYP1A1 (gene 1543) (UniProt P04798); test: NVS_ADME_hCYP1A1: NovaScreen (NVS) CYP450-related Enzyme Activity (ADME) Assay for human CYP1A1 (AID 2283100; active = hit-call score of the fitted dose curve at least 0.9, where 1 is the maximum)
How it was run: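 Chemicals were first tested in duplicate at 10 uM, and those passing a 30% inhibition threshold were rerun as concentration series topping at 20 uM. Fluorescence read-out of recombinant enzyme turnover after 1 h, relative to acetonitrile.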

[8] = target: human CYP2C9, CYP2C9 (gene 1559) (UniProt P11712); test: NVS_ADME_hCYP2C9: NovaScreen (NVS) CYP450-related Enzyme Activity (ADME) Assay for human CYP2C9 (AID 2283108; active = hit-call score of the fitted dose curve at least 0.9, where 1 is the maximum)
How it was run: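 Cell-free assay of recombinant human CYP2C9 produced in Sf9 cells, with enzyme activity read by fluorescence intensity 0.75 h after compound addition. Loss of signal versus an acetonitrile negative control indicates inhibition. Primary screen used 10 uM in duplicate; actives were retested in concentration series.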

[9] = target: Cytochrome P450 3A4 (Homo sapiens) (UniProt P08684); test: NVS_ADME_hCYP3A4: NovaScreen (NVS) CYP450-related Enzyme Activity (ADME) Assay for human CYP3A4 (AID 2283110; active = hit-call score of the fitted dose curve at least 0.9, where 1 is the maximum)
How it was run: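 Cell-free assay using insect-cell-expressed human CYP3A4 with a fluorogenic substrate; fluorescence intensity was read 0.33 hour after dosing. Loss of signal relative to acetonitrile vehicle indicated inhibition. Primary single-concentration screen at 10 uM, in duplicate, then concentration series.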

[10] = target: Cytochrome P450 2C19 (Homo sapiens) (UniProt P33261); test: NVS_ADME_hCYP2C19: NovaScreen (NVS) CYP450-related Enzyme Activity (ADME) Assay for human CYP2C19 (AID 2283113; active = hit-call score of the fitted dose curve at least 0.9, where 1 is the maximum;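 for AC50: potency for inhibition seen as loss of fluorescent signal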)
How it was run: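 Compounds first screened in duplicate at 10 uM, then confirmed in concentration series. Insect-cell-expressed human CYP2C19 turned over a fluorogenic substrate, and fluorescence was read after 1 h. Inhibition taken as signal loss relative to acetonitrile.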

[11] = target: rat CYP2A1, Cyp2a1 (gene 24894) (UniProt P11711); test: NVS_ADME_rCYP2A1: NovaScreen (NVS) CYP450-related Enzyme Activity (ADME) Assay for rat CYP2A1 (AID 2283114)
How it was run: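 Recombinant rat CYP2A1, cell-free, fluorogenic substrate turnover read by fluorescence intensity 0.75 h after dosing. Primary screen at 10 uM in duplicate; actives rerun as concentration-response up to 20 uM; loss of signal versus acetonitrile control.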

[12] = target: rat CYP2A2, Cyp2a2 (gene 24895) (UniProt P15149); test: NVS_ADME_rCYP2A2: NovaScreen (NVS) CYP450-related Enzyme Activity (ADME) Assay for rat CYP2A2 (AID 2283116; active = hit-call score of the fitted dose curve at least 0.9, where 1 is the maximum)
How it was run: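 Cell-free recombinant rat CYP2A2 activity with fluorogenic substrate, fluorescence read 0.2 h after dosing. Chemicals screened at 10 uM in duplicate, hits then run in concentration-response up to 20 uM; signal loss versus acetonitrile baseline.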

[13] = target: rat CYP2C11, Cyp2c11 (gene 29277) (UniProt P08683); test: NVS_ADME_rCYP2C11: NovaScreen (NVS) CYP450-related Enzyme Activity (ADME) Assay for rat CYP2C11 (AID 2283118; active = hit-call score of the fitted dose curve at least 0.9, where 1 is the maximum)
How it was run: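 Cell-free recombinant rat enzyme with fluorescent substrate; readout 0.33 h after dosing, loss of signal versus acetonitrile control. Initial duplicate single-point at 10 uM; actives rerun in concentration series.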

[14] = system: rat CYP2C6, gene 293989; test: NVS_ADME_rCYP2C6: NovaScreen (NVS) CYP450-related Enzyme Activity (ADME) Assay for rat CYP2C6 (AID 2283120; active = hit-call score of the fitted dose curve at least 0.9, where 1 is the maximum)
How it was run: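 Cell-free recombinant rat CYP2C6 with fluorogenic substrate, read by fluorescence 1 h after dosing; acetonitrile as negative control. Primary screen at 10 uM in duplicate, actives then in concentration-response up to 20 uM.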

[15] = target: rat CYP2C13, Cyp2c13 (gene 171521) (UniProt P20814); test: NVS_ADME_rCYP2C13: NovaScreen (NVS) CYP450-related Enzyme Activity (ADME) Assay for rat CYP2C13 (AID 2283121; active = hit-call score of the fitted dose curve at least 0.9, where 1 is the maximum)
How it was run: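 Recombinant rat CYP2C13 with fluorogenic substrate, 0.75 h cell-free incubation; primary screen in duplicate at 10 uM, actives followed in concentration series. Fluorescence loss relative to acetonitrile control indicates inhibition.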

[16] = target: rat CYP2D2, Cyp2d26 (gene 25053) (UniProt P10634); test: NVS_ADME_rCYP2D2: NovaScreen (NVS) CYP450-related Enzyme Activity (ADME) Assay for rat CYP2D2 (AID 2283124; active = hit-call score of the fitted dose curve at least 0.9, where 1 is the maximum)
How it was run: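 Recombinant rat CYP2D2 in a cell-free fluorogenic activity assay, fluorescence read 0.75 h after dosing. Primary screen in duplicate at 10 uM; actives re-run singly in concentration-response to 20 uM, relative to acetonitrile.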

[17] = target: human CYP1A2, CYP1A2 (gene 1544) (UniProt P05177); test: NVS_ADME_hCYP1A2: NovaScreen (NVS) CYP450-related Enzyme Activity (ADME) Assay for human CYP1A2 (AID 2283102; active = hit-call score of the fitted dose curve at least 0.9, where 1 is the maximum;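 for AC50: potency for inhibition since loss of fluorescence marks reduced CYP1A2 activity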)
How it was run: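 Enzyme activity of insect-cell-expressed human CYP1A2 measured by fluorescence 0.5 h after compound addition, relative to acetonitrile. Compounds first tested in duplicate at 10 uM, actives followed up in concentration series.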

[18] = target: human CYP2B6, CYP2B6 (gene 1555) (UniProt P20813); test: NVS_ADME_hCYP2B6: NovaScreen (NVS) CYP450-related Enzyme Activity (ADME) Assay for human CYP2B6 (AID 2283101; active = hit-call score of the fitted dose curve at least 0.9, where 1 is the maximum)
How it was run: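 Recombinant human CYP2B6 with fluorogenic substrate, read by fluorescence intensity 1 h after dosing. Primary screen in duplicate at 10 uM, actives followed in concentration series; signal loss relative to acetonitrile control.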

[19] = target: human CYP2D6, CYP2D6 (gene 1565) (UniProt P10635); test: NVS_ADME_hCYP2D6: NovaScreen (NVS) CYP450-related Enzyme Activity (ADME) Assay for human CYP2D6 (AID 2283107; active = hit-call score of the fitted dose curve at least 0.9, where 1 is the maximum)
How it was run: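 Fluorescence readout of recombinant CYP2D6 (insect-cell derived) activity after 1 h incubation with test chemical. Acetonitrile served as baseline, loss-of-signal direction. Single-concentration duplicate screening at 10 uM preceded concentration-response retesting.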

[20] = target: human CYP2A6, CYP2A6 (gene 1548) (UniProt P11509); test: NVS_ADME_hCYP2A6: NovaScreen (NVS) CYP450-related Enzyme Activity (ADME) Assay for human CYP2A6 (AID 2283099; active = hit-call score of the fitted dose curve at least 0.9, where 1 is the maximum)
How it was run: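 Compounds screened at 10 uM (duplicate) and, if active, titrated to a 20 uM top concentration against insect-cell-expressed CYP2A6. Loss of fluorescent product signal after 0.5 h, relative to acetonitrile baseline, indicates inhibition.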

Measured: AC50

rat CYP2A1, Cyp2a1 (gene 24894), sequence (P11711 whole entry, looked up): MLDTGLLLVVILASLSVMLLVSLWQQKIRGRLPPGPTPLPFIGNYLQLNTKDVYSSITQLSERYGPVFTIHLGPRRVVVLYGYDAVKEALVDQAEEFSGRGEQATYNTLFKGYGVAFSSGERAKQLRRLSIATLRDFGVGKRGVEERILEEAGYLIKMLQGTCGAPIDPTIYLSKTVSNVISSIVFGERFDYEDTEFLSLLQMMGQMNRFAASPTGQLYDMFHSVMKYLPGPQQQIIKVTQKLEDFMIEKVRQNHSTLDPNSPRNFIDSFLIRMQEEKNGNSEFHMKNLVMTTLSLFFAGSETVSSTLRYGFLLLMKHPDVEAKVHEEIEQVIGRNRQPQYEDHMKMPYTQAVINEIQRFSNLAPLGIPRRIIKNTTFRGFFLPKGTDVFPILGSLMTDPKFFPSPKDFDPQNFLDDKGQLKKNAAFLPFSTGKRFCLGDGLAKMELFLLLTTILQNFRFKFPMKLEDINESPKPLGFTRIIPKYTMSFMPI
rat CYP2C11, Cyp2c11 (gene 29277), sequence (P08683 whole entry, looked up): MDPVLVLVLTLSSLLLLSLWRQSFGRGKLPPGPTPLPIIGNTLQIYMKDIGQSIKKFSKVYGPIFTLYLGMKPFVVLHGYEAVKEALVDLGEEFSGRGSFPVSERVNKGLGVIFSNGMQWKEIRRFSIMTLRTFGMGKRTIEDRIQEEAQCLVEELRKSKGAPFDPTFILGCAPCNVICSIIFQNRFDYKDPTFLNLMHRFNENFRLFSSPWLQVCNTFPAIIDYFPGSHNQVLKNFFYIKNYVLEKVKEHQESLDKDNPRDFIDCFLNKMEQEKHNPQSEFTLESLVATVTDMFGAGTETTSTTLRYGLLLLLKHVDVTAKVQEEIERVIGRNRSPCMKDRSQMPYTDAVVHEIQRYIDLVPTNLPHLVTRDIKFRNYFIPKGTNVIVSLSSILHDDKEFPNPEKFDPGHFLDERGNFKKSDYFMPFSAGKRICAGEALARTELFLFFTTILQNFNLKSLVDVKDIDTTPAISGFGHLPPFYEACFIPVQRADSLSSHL
human CYP19A1, CYP19A1 (gene 1588), sequence (P11511 whole entry, looked up): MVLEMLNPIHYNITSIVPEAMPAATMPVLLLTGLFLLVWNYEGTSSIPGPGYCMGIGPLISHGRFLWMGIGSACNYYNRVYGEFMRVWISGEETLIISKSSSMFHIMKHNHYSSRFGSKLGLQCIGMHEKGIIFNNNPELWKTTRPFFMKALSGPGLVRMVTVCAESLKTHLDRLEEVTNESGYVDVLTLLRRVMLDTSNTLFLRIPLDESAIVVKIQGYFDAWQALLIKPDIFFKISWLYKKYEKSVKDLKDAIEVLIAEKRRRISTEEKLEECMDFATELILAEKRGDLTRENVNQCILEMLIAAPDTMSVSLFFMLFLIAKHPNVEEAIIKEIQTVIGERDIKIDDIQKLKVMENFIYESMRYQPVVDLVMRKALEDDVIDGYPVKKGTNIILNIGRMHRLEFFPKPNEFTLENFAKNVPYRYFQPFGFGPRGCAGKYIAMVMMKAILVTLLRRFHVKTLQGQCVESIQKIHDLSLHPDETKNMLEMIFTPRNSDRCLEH
human CYP1A2, CYP1A2 (gene 1544), sequence (P05177 whole entry, looked up): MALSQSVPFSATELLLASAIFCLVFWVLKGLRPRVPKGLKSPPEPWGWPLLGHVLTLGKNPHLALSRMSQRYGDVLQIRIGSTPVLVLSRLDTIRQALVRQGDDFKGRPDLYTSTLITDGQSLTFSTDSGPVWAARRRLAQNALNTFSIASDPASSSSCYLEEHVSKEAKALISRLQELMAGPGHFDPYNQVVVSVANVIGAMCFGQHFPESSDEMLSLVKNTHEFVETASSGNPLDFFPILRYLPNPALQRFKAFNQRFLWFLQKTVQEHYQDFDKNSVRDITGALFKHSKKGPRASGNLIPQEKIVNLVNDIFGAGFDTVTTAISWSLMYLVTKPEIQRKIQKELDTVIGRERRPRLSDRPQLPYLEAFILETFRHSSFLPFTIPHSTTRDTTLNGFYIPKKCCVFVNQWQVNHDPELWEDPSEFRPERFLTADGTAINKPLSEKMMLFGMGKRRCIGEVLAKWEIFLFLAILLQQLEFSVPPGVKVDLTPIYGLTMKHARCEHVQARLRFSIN
rat CYP2A2, Cyp2a2 (gene 24895), sequence (P15149 whole entry, looked up): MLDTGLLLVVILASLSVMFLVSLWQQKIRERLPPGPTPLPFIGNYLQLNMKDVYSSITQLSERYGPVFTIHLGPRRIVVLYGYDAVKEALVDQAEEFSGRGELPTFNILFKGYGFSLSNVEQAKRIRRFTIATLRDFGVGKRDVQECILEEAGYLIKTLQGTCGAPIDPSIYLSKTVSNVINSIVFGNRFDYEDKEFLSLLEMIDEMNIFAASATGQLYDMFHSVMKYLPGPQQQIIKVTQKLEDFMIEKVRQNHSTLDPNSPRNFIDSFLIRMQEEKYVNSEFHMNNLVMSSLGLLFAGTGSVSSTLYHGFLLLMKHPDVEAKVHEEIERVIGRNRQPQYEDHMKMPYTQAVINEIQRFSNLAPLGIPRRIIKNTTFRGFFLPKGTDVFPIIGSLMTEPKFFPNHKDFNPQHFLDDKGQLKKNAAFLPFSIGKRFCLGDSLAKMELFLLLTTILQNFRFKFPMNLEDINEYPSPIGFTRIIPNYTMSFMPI
human CYP2B6, CYP2B6 (gene 1555), sequence (P20813 whole entry, looked up): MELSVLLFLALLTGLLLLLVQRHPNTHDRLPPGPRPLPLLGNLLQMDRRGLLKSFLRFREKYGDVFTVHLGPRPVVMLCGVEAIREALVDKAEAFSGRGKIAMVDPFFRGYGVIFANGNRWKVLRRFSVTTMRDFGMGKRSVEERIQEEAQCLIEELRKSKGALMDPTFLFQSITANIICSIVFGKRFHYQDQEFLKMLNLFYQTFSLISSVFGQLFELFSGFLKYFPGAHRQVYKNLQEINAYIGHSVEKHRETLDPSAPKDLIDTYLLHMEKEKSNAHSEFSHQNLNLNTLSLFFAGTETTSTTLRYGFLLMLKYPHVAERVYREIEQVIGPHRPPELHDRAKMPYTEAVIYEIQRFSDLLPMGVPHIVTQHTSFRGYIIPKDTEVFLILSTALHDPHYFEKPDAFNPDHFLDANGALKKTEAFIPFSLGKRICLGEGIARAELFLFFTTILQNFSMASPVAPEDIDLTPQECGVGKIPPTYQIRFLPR
human CYP1A1, CYP1A1 (gene 1543), sequence (P04798 whole entry, looked up): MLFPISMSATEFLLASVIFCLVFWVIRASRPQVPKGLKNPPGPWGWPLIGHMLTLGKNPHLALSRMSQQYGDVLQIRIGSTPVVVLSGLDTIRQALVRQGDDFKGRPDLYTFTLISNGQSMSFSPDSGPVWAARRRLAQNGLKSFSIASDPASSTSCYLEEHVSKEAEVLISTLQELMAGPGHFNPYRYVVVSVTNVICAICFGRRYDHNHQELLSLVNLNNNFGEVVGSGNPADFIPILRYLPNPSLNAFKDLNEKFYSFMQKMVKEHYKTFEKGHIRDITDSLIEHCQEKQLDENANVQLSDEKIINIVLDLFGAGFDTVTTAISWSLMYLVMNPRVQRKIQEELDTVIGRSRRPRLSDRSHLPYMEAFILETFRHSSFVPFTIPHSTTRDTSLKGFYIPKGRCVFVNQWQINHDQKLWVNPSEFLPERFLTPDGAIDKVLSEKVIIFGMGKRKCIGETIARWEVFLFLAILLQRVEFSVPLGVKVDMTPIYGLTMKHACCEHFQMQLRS
rat CYP2C13, Cyp2c13 (gene 171521), sequence (P20814 whole entry, looked up): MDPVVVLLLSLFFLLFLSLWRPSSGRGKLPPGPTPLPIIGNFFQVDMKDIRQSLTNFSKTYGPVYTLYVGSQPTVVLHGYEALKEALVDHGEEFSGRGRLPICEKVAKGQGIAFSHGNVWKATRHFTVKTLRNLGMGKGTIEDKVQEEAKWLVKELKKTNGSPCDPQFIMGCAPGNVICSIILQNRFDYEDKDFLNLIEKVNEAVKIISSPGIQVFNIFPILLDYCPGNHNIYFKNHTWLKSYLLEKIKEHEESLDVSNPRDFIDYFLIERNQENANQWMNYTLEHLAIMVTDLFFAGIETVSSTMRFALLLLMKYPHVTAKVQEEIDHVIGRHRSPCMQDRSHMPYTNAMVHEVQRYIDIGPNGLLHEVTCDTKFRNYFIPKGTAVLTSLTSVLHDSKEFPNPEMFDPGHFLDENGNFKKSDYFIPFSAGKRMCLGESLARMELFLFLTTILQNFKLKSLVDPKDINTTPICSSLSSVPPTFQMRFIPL
human CYP2C9, CYP2C9 (gene 1559), sequence (P11712 whole entry, looked up): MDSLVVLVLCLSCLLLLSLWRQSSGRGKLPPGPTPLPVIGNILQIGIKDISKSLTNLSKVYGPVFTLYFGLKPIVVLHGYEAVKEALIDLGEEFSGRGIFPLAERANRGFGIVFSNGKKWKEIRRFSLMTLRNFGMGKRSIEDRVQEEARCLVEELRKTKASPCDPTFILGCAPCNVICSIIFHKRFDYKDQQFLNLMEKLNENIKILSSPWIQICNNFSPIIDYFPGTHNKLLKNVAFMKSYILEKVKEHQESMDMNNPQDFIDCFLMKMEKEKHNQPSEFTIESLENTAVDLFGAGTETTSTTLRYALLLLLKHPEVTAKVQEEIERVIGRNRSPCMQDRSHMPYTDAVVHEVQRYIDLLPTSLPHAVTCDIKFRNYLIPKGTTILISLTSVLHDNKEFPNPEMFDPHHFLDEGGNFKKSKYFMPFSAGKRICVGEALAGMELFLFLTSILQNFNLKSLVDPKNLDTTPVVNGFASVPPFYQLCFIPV
rat CYP2D2, Cyp2d26 (gene 25053), sequence (P10634 whole entry, looked up): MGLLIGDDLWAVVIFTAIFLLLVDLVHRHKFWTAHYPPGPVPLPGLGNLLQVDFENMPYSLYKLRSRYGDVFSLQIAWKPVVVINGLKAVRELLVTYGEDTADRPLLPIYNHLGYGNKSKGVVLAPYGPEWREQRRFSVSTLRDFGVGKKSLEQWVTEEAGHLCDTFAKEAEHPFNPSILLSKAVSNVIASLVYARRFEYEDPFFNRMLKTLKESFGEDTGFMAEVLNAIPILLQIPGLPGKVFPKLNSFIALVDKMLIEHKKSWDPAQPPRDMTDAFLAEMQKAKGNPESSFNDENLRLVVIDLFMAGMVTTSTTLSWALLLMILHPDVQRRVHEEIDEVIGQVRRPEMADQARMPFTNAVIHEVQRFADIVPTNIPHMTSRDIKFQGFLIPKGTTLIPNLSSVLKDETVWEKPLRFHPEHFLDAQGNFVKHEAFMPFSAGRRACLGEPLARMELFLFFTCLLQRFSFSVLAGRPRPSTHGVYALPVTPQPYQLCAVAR

C[C@]12CC[C@@H]3c4ccc(O)cc4C[C@@H](CCCCCCCCCS(=O)CCCC(F)(F)C(F)(F)F)[C@H]3[C@@H]1CC[C@@H]2O (stereo not given in full)
inactive: [1] | [2] | [3] | [4] | [5]

O=C(O)C1(C(=O)Nc2ccc(Cl)cc2Cl)CC1
active: [4] 12.3 µM
inactive: [1] | [2] | [3] | [5]

COC(=O)c1ccc(I)cc1S(=O)(=O)NC(=O)Nc1nc(C)nc(OC)n1
inactive: [1] | [2] | [3] | [4] | [5]

O=C(Nc1ccc([N+](=O)[O-])cc1Cl)c1cc(Cl)ccc1O
active: [1] 0.289 µM | [2] 1.78 µM | [3] 0.493 µM | [4] 0.148 µM | [5] 0.65 µM

CCOC(=O)c1ccc(O)cc1
inactive: [1] | [2] | [3] | [4] | [5]

CCOC(=O)COc1cc(-n2ncc(C(F)(F)F)c(C)c2=O)c(F)cc1Cl
inactive: [1] | [2] | [3] | [4] | [5]

Oc1ccc(C(c2ccc(O)cc2)C(Cl)(Cl)Cl)cc1
inactive: [6]
active: [1] 38.9 µM | [2] 20 µM | [3] 14.2 µM | [4] 24.1 µM | [5] 32.3 µM | [7] 10 µM | [8] 2.08 µM | [9] 7.75 µM | [10] 1.03 µM | [11] 1.29 µM | [12] 1.02 µM | [13] 188 nM | [14] 2.57 µM | [15] 883 nM | [16] 2.74 µM

COC(=O)c1ccc(CNS(C)(=O)=O)cc1S(=O)(=O)NC(=O)Nc1nc(OC)cc(OC)n1
inactive: [1] | [2] | [3] | [4] | [5]

COCCO
inactive: [1] | [2] | [3] | [4] | [5]

COC(=O)CSc1cc(N=c2sc(=O)n3n2CCCC3)c(F)cc1Cl
inactive: [1] | [2] | [3] | [4] | [5] | [6] | [7] | [17] | [16]

CCC(C)OC(=O)N1CCCCC1CCO (stereo not given)
inactive: [1] | [2] | [3] | [4] | [5]

CCCN(CCC)C(=O)SCC
active: [6] 0.652 µM | [10] 8.68 µM
inactive: [1] | [2] | [3] | [4] | [5] | [6] | [10]

CC(C)(c1ccc(O)cc1)c1ccc(O)cc1
inactive: [1] | [2] | [3] | [5] | [6] | [7] | [18]
active: [3] 14.5 µM | [4] 20.3 µM and 28.7 µM and 25.7 µM | [7] 5.22 µM | [18] 12.1 µM | [8] 5.49 µM [middle of 4 runs] | [11] 4.1 µM [middle of 4 runs] | [12] 2.98 µM [middle of 4 runs] | [13] 1.16 µM [middle of 4 runs] | [15] 4.5 µM [middle of 4 runs]

CCCCOCCOCCOCc1cc2c(cc1CCC)OCO2
inactive: [1] | [3] | [4] | [5] | [6] | [11] | [16]
active: [2] 15.9 µM | [7] 5.97 µM | [18] 10 µM | [17] 1.53 µM | [19] 3.87 µM | [8] 4.31 µM | [10] 1.73 µM | [13] 7570 nM | [14] 6.42 µM

CSC(=O)c1cccc2nnsc12
inactive: [1] | [2] | [3] | [4] | [5]
active: [20] 1.22 µM | [17] 0.653 µM | [19] 3.55 µM | [10] 3.95 µM
